A short description of this experiment: activators of LNCaP cell differentiation, retest, confirmation, side scatter shift, flow cytometry (AID 1069).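 Also: LNCaP human prostate cancer cells in low-serum medium with charcoal-stripped FBS; percent of cells with raised granularity gated so DMSO controls show 10%.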 The following applies: 4 d, stronger effect = higher value. A general note: In flow cytometry, cells or beads pass a laser one at a time.

The structures appear in SMILES notation. Active and inactive are the calls of the source.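 The calls were made as follows: active = high combined rank on largest and smallest cell-count-weighted shift across three tests, rank score above 45, floors 50 and 25 (some results past the limit were not filed as active); inactive = the rest.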

`Cc1ccc(NC(=O)N2CCCN(Cc3ccc(F)cc3)C2)cc1C`: the side scatter shift runs as follows: (at 100 µM) 15.4% (inactive); (side scatter shift, at 10 µM) 28.2%.

On to `O=C(NCC1CCCO1)C1CC(c2ccc(Cl)c(Cl)c2)=NO1` (stereo not given), for which the side scatter shift is 8.2% (inactive) (at 100 µM) and 2.4% (side scatter shift, at 10 µM).

`CN(CC(=O)Nc1ccc2c(c1)OCCO2)S(=O)(=O)c1cccc2cccnc12`: the side scatter shift (at 100 µM) was 16.8% (inactive) and the side scatter shift (side scatter shift, at 10 µM) stood at 3.95%.

In the case of `Cc1nc2nc(C)c(CCC(=O)NCCCN3CCN(c4cccc(Cl)c4)CC3)c(C)n2n1`, the side scatter shift (at 100 µM) was 27.9% (inactive) and the side scatter shift (side scatter shift, at 10 µM) came to 7.4%.

On to `Cc1ccc(S(=O)(=O)NCCCCC(NC(=O)OC(C)(C)C)C(=O)O)cc1` (stereo not given) (tested in a mixture with another compound), for which the side scatter shift was 8.9% (inactive) (at 100 µM) and 5.45% (side scatter shift, at 10 µM).

Take `CN1CCN(CC(=O)Nc2ccc(Cl)cc2Cl)CC1`: the side scatter shift runs as follows: (at 100 µM) 23.1% (inactive); (side scatter shift, at 10 µM) 6.1%.

With `CCN(CC)CCNC(=O)c1ccc(N2CCCCC2)c(NS(=O)(=O)c2ccc(C)cc2)c1`, the side scatter shift was 17.6% (inactive) (at 100 µM) and 38.6% (side scatter shift, at 10 µM).

Take `Cc1ccccc1-c1nc(CN2CCC(C(=O)NCCCN3CC(C)CC(C)C3)CC2)c(C)o1` (stereo not given): the side scatter shift (at 100 µM) is 54.5% (active) and the side scatter shift (side scatter shift, at 10 µM) turned out to be 78.4%.

Consider `Cc1cccc(-c2nsc(SCC(=O)Nc3nccs3)n2)c1`, for which the side scatter shift is 68.1% (active) (at 100 µM) and 6.2% (side scatter shift, at 10 µM).

`COCCNC(=O)CC(NS(=O)(=O)c1ccc(NC(C)=O)cc1)C(C)C` (stereo not given): the side scatter shift runs as follows: (at 100 µM) 6.3% (inactive); (side scatter shift, at 10 µM) 9.45%.

Consider `COc1ccc(Cl)c(N2CCN(CCCNC(=O)Nc3ccc(C)cc3)CC2)c1`, for which the side scatter shift by setting is: (at 100 µM) 26.3% (inactive); (side scatter shift, at 10 µM) 12%.

As to `CN1CCN(c2cc3c(c4c2[nH]c2ccccc24)C(=O)CC(C)(C)C3)CC1`, the side scatter shift runs as follows: (at 100 µM) 16.1% (active); (side scatter shift, at 10 µM) 56.2%.

Consider `Cn1c(C(=O)NCCCN2CCN(c3ccccc3F)CC2)cc2c(=O)n(C)c3ccccc3c21`, for which the side scatter shift (at 100 µM) was 20% (inactive) and the side scatter shift (side scatter shift, at 10 µM) was found to be 7.65%.

In the case of `Cc1oc(-c2ccc(Cl)cc2)nc1CN1CCC(C(=O)NCc2ccco2)CC1`, the side scatter shift is, setting by setting: (at 100 µM) 37.1% (inactive); (side scatter shift, at 10 µM) 9.6%.

Turning to `O=C(NCCCN1CCN(c2ccccc2F)CC1)C1CCCN(S(=O)(=O)c2cnc[nH]2)C1` (stereo not given), the side scatter shift is 7.3% (inactive) (at 100 µM) and 4.1% (side scatter shift, at 10 µM).

For the molecule `O=C(Nc1cccc(Cl)c1)N1CCN(Cc2ccccc2)CC1`, the side scatter shift runs as follows: (at 100 µM) 7.1% (inactive); (side scatter shift, at 10 µM) 10.2%.

For the molecule `COc1ccc(C)cc1NC(=O)CCC(=O)Nc1ccc2nc(N3CCN(C)CC3)cc(C)c2c1`, the side scatter shift (at 100 µM) is 10.5% (inactive) and the side scatter shift (side scatter shift, at 10 µM) was determined as 13.4%.

For `CCC(=O)N(Cc1ccco1)c1nc(-c2cc(OC)ccc2OC)cs1`, the side scatter shift was 13.2% (inactive) (at 100 µM) and 9.2% (side scatter shift, at 10 µM).

As for `CCc1ccc(CNC(=O)CN2C(=O)COc3ccccc32)cc1`, the side scatter shift (at 100 µM) is 9% (inactive) and the side scatter shift (side scatter shift, at 10 µM) was found to be 5.7%.

Take `Cc1ccccc1-c1nc(CN2CCC(C(=O)NCC3CCCO3)CC2)c(C)o1` (stereo not given): the side scatter shift (at 100 µM) is 22.5% (inactive) and the side scatter shift (side scatter shift, at 10 µM) was 7.1%.

As to `CCc1ccc(-c2nc(CN3CCC(C(=O)NCCN(CC)c4ccccc4)CC3)c(C)o2)cc1`, the side scatter shift (at 100 µM) was 50% (inactive) and the side scatter shift (side scatter shift, at 10 µM) is 24.1%.

For the molecule `COc1ccc(Nc2nc(N)nc(CN3CCC(Cc4ccccc4)CC3)n2)cc1`, the side scatter shift (at 100 µM) is 16.7% (inactive) and the side scatter shift (side scatter shift, at 10 µM) came to 33.3%.

On to `CCN1CCCC1CNC(=O)c1cc2c(-c3cccc(OC)c3)nn(C)c2s1` (stereo not given), for which the side scatter shift (at 100 µM) was 40% (inactive) and the side scatter shift (side scatter shift, at 10 µM) came to 12.8%.

Regarding `Cc1ccc(OCC(O)Cn2c(=N)n(CCN3CCCCC3)c3ccccc32)cc1` (stereo not given), the side scatter shift is, setting by setting: (at 100 µM) 23.1% (active); (side scatter shift, at 10 µM) 65.5%.

For the molecule `O=C(CN1CCN(Cc2ccc3c(c2)OCO3)CC1)N1CCc2[nH]c3ccc(F)cc3c2C1`, the side scatter shift by setting is: (at 100 µM) 20.8% (inactive); (side scatter shift, at 10 µM) 7.3%.

As to `CN(C)CCCN1c2ccccc2CCc2ccc(Cl)cc21`, the side scatter shift is 20.9% (active) (at 100 µM) and 48.4% (side scatter shift, at 10 µM).

With `Cc1cc(C)c2c(=O)n(CC(=O)NCCCN3CCN(c4ccccc4F)CC3)sc2n1`, the side scatter shift is 20% (inactive) (at 100 µM) and 6.8% (side scatter shift, at 10 µM).

In the case of `COc1ccc(CCN2CCC(Nc3nc4ccccc4n3Cc3ccc(F)cc3)CC2)cc1`, the side scatter shift (at 100 µM) was 0% (active) and the side scatter shift (side scatter shift, at 10 µM) was 35.3%.

For the molecule `COc1ccc(-n2cc(-c3ccccc3)c3c(N4CCN(CCO)CC4)ncnc32)cc1`, the side scatter shift runs as follows: (at 100 µM) 33.3% (inactive); (side scatter shift, at 10 µM) 9.55%.

Regarding `Cn1c(C(=O)NCCCN2CCN(c3cccc(Cl)c3)CC2)cc2c(=O)n(C)c3ccccc3c21`, the side scatter shift reads like this: (at 100 µM) 69.6% (active); (side scatter shift, at 10 µM) 5.45%.

For the molecule `Cc1oc(-c2cccc(Cl)c2)nc1CN1CCC(C(=O)NCc2ccco2)CC1`, the side scatter shift reads like this: (at 100 µM) 35% (inactive); (side scatter shift, at 10 µM) 6.2%.

For `CCN(CC)CCCNc1oc(-c2cccc(Cl)c2)nc1C#N`, the side scatter shift is 21.9% (inactive) (at 100 µM) and 32.5% (side scatter shift, at 10 µM).

With `Cc1oc(-c2ccccc2F)nc1CN1CCC(C(=O)NC2CCCCCCC2)CC1`, the side scatter shift by setting is: (at 100 µM) 16.7% (inactive); (side scatter shift, at 10 µM) 9.45%.

As to `CCN(CC)CC(=O)Nc1ccc(-c2nc3cc(NC(=O)CN(CC)CC)ccc3o2)cc1`, the side scatter shift (at 100 µM) is 0% (active) and the side scatter shift (side scatter shift, at 10 µM) was 42%.

Turning to `CCN(CCNC(=O)C1CCCN(Cc2nc(-c3ccc(OC)cc3)oc2C)C1)c1ccccc1` (stereo not given), the side scatter shift runs as follows: (at 100 µM) 27.8% (inactive); (side scatter shift, at 10 µM) 35.5%.
